Drawing on article PMC10668032, “Altered binding affinity of SIX1-Q177R correlates with enhanced WNT5A and WNT pathway effector expression in Wilms tumor”, this text covers binding signal for 109 sequences.

In all, about 33,000 sequences were measured (“e-score”: median about -0.053, highest 2% from about 0.38 on). This is one part of a sample in which the highest values are shown more often than they occur.

This experiment concerns the target T1, SIX1 homeodomain (reference allele) (human, UniProt Q15475 108-198).
T1 sequence: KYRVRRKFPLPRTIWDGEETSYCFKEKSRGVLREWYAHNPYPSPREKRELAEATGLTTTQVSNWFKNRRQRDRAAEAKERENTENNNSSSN
Briefly: universal protein binding microarray; Universal all-10-mer PBM (8x60K, AMADID 030236), 300 nM GST-tagged protein, Alexa Fluor 488 anti-GST; buffer, salt, pH and temperature not stated (as in Berger); high values mean tight binding. The note with it: protein: ivt; tags: N-terminal GST; dsDNA, one strand shown. A digest of the protocol:
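Homeodomains fused to GST were made by in vitro transcription/translation and measured by anti-GST western blot with a recombinant GST standard curve. At 300 nM final concentration, they were applied in duplicate to universal 'all 10-mer' protein binding microarrays (8×60K format).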
With GAGCTGGA, the binding signal is 0.177 ± 0.0153 E-score.
The figure for AGTAGATC is 0.321 ± 0.0238 E-score.
As to TAGATCTA, the binding signal came out at 0.175 ± 0.0374 E-score.
The figure for GATCCGAC is 0.389 ± 0.0403 E-score; for CCCTATCC it is 0.359 ± 0.0609 E-score.
The figure for ACATGATA is 0.426 ± 0.0281 E-score; for CTTTGATC it is 0.213 ± 0.0316 E-score; for ACTCAGGG it is 0.266 ± 0.0829 E-score.
As to TAAGGATA, the binding signal worked out at 0.276 ± 0.0458 E-score.
The figure for CGGATCCC is 0.399 ± 0.0592 E-score; for TAATATGA it is 0.196 ± 0.0472 E-score; for AAAGATAT it is 0.351 ± 0.0934 E-score.
The figure for ACATATTA is 0.161 ± 0.0413 E-score; for ATCTCTCA it is 0.252 ± 0.0252 E-score.
The figure for GACTATAC is 0.237 ± 0.00521 E-score; for CAATACCC it is 0.387 ± 0.00788 E-score.
In the case of TGATCCAA, the binding signal was 0.324 ± 0.0147 E-score.
The figure for ACACCGTG is 0.277 ± 0.0223 E-score; for CCCCGCAC it is 0.189 ± 0.188 E-score.
The figure for AACATATC is 0.378 ± 0.0821 E-score.
The figure for CGTATCAC is 0.484 ± 0.00135 E-score.
For GATACGAA, the binding signal was 0.335 ± 0.00345 E-score.
The figure for ATCTCTCC is 0.184 ± 0.128 E-score; for ATCCCCAA it is 0.294 ± 0.0584 E-score; for ATACCCGA it is 0.407 ± 0.00771 E-score.
The figure for CACGGATC is 0.405 ± 0.0341 E-score.
The figure for TGACCCCA is 0.198 ± 0.0237 E-score; for CACACCCC it is 0.26 ± 0.0792 E-score; for GATCCGGC it is 0.3929 ± 0.00159 E-score.
Turning to ATACTTTC, the binding signal was found to be 0.16 ± 0.145 E-score.
The figure for ATTAAATA is 0.24 ± 0.0313 E-score; for CAGGTATA it is 0.276 ± 0.0442 E-score; for ACTGATAC it is 0.465 ± 0.00916 E-score.
The figure for GATTGATA is 0.381 ± 0.046 E-score; for CGATAGCA it is 0.206 ± 0.0373 E-score.
The figure for CCATCTGA is 0.259 ± 0.0253 E-score.
As for ACCCTATC, the binding signal is 0.346 ± 0.0051 E-score.
The figure for GTGTATGA is 0.17 ± 0.0805 E-score; for ATCGGGGC it is 0.198 ± 0.0293 E-score.
With ACACCGTA, the binding signal was 0.344 ± 0.0258 E-score.
The figure for GTGATCTA is 0.2979 ± 0.000552 E-score.
The figure for GCCTATAA is 0.161 ± 0.0675 E-score; for ATCTAGAT it is 0.26 ± 0.0531 E-score; for TAGTGATA it is 0.415 ± 0.0394 E-score.
Regarding TAAAGATA, the binding signal turned out to be 0.167 ± 0.162 E-score.
The figure for CTGATCCC is 0.416 ± 0.02 E-score; for ACTCGGGG it is 0.212 ± 0.0491 E-score.
As to TATCGAGA, the binding signal came out at 0.293 ± 0.0133 E-score.
For CTGTATAC, the binding signal was 0.338 ± 0.0175 E-score.
For GGATCGTA, the binding signal amounted to 0.383 ± 0.00451 E-score.
For CGATCGGC, the binding signal stood at 0.1802 ± 0.00119 E-score.
The figure for AGCCGGAT is 0.382 ± 0.0208 E-score; for CTATCAGC it is 0.202 ± 0.00952 E-score.
The figure for GATCCACC is 0.394 ± 0.0435 E-score; for GACACTCC it is 0.258 ± 0.0239 E-score.
The figure for ACACCTCC is 0.347 ± 0.0177 E-score; for ATACCTCA it is 0.352 ± 0.0542 E-score.
As for AACAGTAT, the binding signal was 0.196 ± 0.107 E-score.
Regarding ATCATTCG, the binding signal stood at 0.294 ± 0.00745 E-score.
The figure for CGCTATAC is 0.254 ± 0.0251 E-score; for GAGGATCC it is 0.366 ± 0.0159 E-score.
The figure for CGATACCC is 0.4916 ± 0.00317 E-score; for CATACCCA it is 0.208 ± 0.066 E-score; for ATCGCCCC it is 0.253 ± 0.0184 E-score.
With AGACCGAT, the binding signal is 0.179 ± 0.0125 E-score.
The figure for AGAGATCA is 0.302 ± 0.0481 E-score; for GCCGATCC it is 0.352 ± 0.0357 E-score; for ATCGCCTG it is 0.206 ± 0.0204 E-score.
The figure for GCATCTCA is 0.186 ± 0.00338 E-score; for ATACCGCA it is 0.4061 ± 0.00272 E-score.
The figure for ACAGGATC is 0.283 ± 0.00359 E-score; for TATATACA it is 0.284 ± 0.0122 E-score.
Regarding GTAGTATA, the binding signal was 0.267 ± 0.0665 E-score.
The figure for ACGATCAC is 0.177 ± 0.0336 E-score.
The figure for AGATAATA is 0.245 ± 0.114 E-score; for GTATATCA it is 0.429 ± 0.0166 E-score; for GATCGGAC it is 0.248 ± 0.0437 E-score.
The figure for GGTATGGA is 0.252 ± 0.0421 E-score; for ACACGGGT it is 0.23 ± 0.0432 E-score; for GATACACA it is 0.3539 ± 0.00325 E-score.
ATATCTCA: the binding signal turned out to be 0.391 ± 0.0526 E-score.
The figure for CCATACCC is 0.274 ± 0.0803 E-score.
Take CAAAGATC: the binding signal amounted to 0.209 ± 0.0122 E-score.
The figure for CCGGTGTC is 0.431 ± 0.0182 E-score; for GAAGTATA it is 0.261 ± 0.108 E-score; for CTAAGATC it is 0.207 ± 0.011 E-score.
The figure for GAGTATAA is 0.179 ± 0.136 E-score; for AGGGTATG it is 0.28 ± 0.0175 E-score; for ATCATGTA it is 0.257 ± 0.0225 E-score.
ATCGACAC: the binding signal was determined as 0.306 ± 0.0819 E-score.
The figure for ACACCAAA is 0.263 ± 0.0137 E-score.
The figure for ATACCAAT is 0.3482 ± 0.0028 E-score; for GATGTATA it is 0.306 ± 0.0136 E-score; for AGAACATA it is 0.152 ± 0.0261 E-score.
The figure for ATCGGGTG is 0.32 ± 0.0738 E-score; for ATCCGAAT it is 0.313 ± 0.0137 E-score.
Consider CTCTATCC, for which the binding signal amounted to 0.216 ± 0.0113 E-score.
The figure for GTGTCAAA is 0.311 ± 0.019 E-score; for AAAGATAC it is 0.365 ± 0.0561 E-score; for ACCGTATA it is 0.278 ± 0.0281 E-score.
The figure for ATGATCTC is 0.327 ± 0.0416 E-score.
The figure for ATGATAGC is 0.379 ± 0.0583 E-score.
For the sequence GTGTGTGA, the binding signal came out at 0.174 ± 0.0383 E-score.
The figure for CGTGATAC is 0.4798 ± 0.000721 E-score; for ATCACTAC it is 0.287 ± 0.0143 E-score; for CTATACTC it is 0.243 ± 0.0735 E-score.
Consider CGCTATCA, for which the binding signal stood at 0.34 ± 0.0391 E-score.
With GATACCAA, the binding signal turned out to be 0.4303 ± 0.00174 E-score.
The figure for ATAGGATA is 0.415 ± 0.0252 E-score.
